Results taken from PubChem BioAssay (NCI).
About 79,000 compounds went through this panel and 15% of them were active in at least one assay; those are over-represented in the sample as a whole. Calls of active or inactive are those of the source. No stated cut-off is given here; in the data, active means growth inhibition above about 70%; inactive means the rest.

Legend:
[1] = NCI Yeast Anticancer Drug Screen. Data for the rad50 strain (AID 155);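 further: 0% = growth of vehicle-only cultures of the same strain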; details: S. cerevisiae rad50 strain growth inhibition; at 50.0 µM; stronger effect = higher value
Outline: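 Vehicle-treated cultures provide the reference for the growth inhibition reported for compound-exposed, repair-deficient yeast.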

[2] = NCI Yeast Anticancer Drug Screen. Data for the mec2-1 strain (AID 157); details: S. cerevisiae mec2-1 strain, at 50.0 µM, stronger effect = higher value
Outline: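 Growth inhibition is read against vehicle-treated controls after compound exposure of the mec2-1 yeast strain, which is defective in DNA damage repair or cell cycle control.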

[3] = NCI Yeast Anticancer Drug Screen. Data for the sgs1 mgt1 strain (AID 161);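 further: 0% = growth of cultures given vehicle only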; details: S. cerevisiae sgs1 mgt1 strain, at 50.0 µM, stronger effect = higher value
Outline: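 This yeast growth screen uses a strain with defined DNA-repair lesions; compound-treated growth is compared with vehicle-treated growth.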

[4] = NCI Yeast Anticancer Drug Screen. Data for the cln2 rad14 strain (AID 165);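 further: 0% = growth equal to vehicle treated cultures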; details: S. cerevisiae cln2 rad14 strain, at 50.0 µM, stronger effect = higher value
Outline: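 Growth inhibition, relative to vehicle-treated controls, is the read-out. The test organism is a yeast strain with defined genetic alterations, cln2 rad14.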

[5] = NCI Yeast Anticancer Drug Screen. Data for the bub3 strain (AID 167); details: S. cerevisiae bub3 mutant strain, at 50.0 µM, stronger effect = higher value
Outline: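 Mutant yeast screening strain plus compound; vehicle-treated cultures serve as the 0% inhibition reference.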

[6] = NCI Yeast Anticancer Drug Screen. Data for the mlh1 rad18 strain (AID 175); details: S. cerevisiae mlh1 rad18 strain growth inhibition; at 50.0 µM; stronger effect = higher value
Outline: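 Cells of a genetically altered yeast strain, deficient in DNA damage repair, were treated with compound. Their growth was then compared with that of vehicle-treated cultures to give inhibition.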

Measured: growth inhibition

CCC(N)CBr (centres undefined)
inactive: [1] -9.65% | [2] 1.7% | [3] -9.5% | [4] -16.9% | [5] 5.3% | [6] 8.9%

Nc1cc(N=Nc2ccc([As](=O)(O)O)cc2)ccc1O
inactive: [1] 7.95% | [2] 13.4% | [3] -5.2% | [4] 11% | [5] 16.6% | [6] 16.9%

COc1cc(C)c(OP(=O)(OC)OC)cc1C
inactive: [1] 15.3% | [2] 0.7% | [3] 13.6% | [4] 59.1% | [5] 1.7% | [6] -0.65%

CCC[CH2][Sn]([CH2]CCC)([O]C(=O)CN)[O]C(=O)CN
inactive: [1] 29.9% | [2] 17.9% | [3] 35.4% | [4] 22% | [5] 19.1% | [6] 44.1%
